From PubChem BioAssay
Compounds with a hit are over-represented: about 5.7% of the library has one in this group of screens.
AHR activator: human AHR activation; AHR-responsive luciferase reporter cells, luminescence; activation, % at 5 µM; 2.5% of 320,000 active; AID 2796; in the data active = activation above about 47%;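 note: 0% = vehicle wells and 100% = reference agonist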
hgDAF12 agonist: activates the H. glycines DAF-12 receptor ligand-binding domain. HEK293 GAL4-hgDAF12 UAS-luciferase reporter, agonist luminescence; normalized to butyrate control. 1.8% of 370,000 active. activation, % at 6.8 µM. AID 687014;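 active = activation above a cutoff set at the mean of all screened compounds plus 3 SD, cut at about 10% in these data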;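 note: 0% = DMSO wells and 100% = sodium butyrate wells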
ssDAF12 agonist: activators of S. stercoralis DAF-12 nuclear receptor | HEK293 ssDAF-12/GRIP1 lit1-tk-luc reporter, luminescence; % of 3 µM dafachronic acid response | activation, % at 6.8 µM | 1% of 370,000 active;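 active = activation above the mean over all tested compounds plus 3 SD, cut at about 0.9% in these data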;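 note: 0% = DMSO-only wells and 100% = 3 µM delta7-dafachronic acid wells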
hcDAF-12 act: activates DAF-12 receptor from parasite H. contortus; HEK293 hcDAF-12 lit1-tk-luc reporter, luminescence; 0% DMSO, 100% Δ7-dafachronic acid; activation, % at 6.8 µM; 1.4% of 370,000 active; AID 652067;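 active = activation above the mean of all tested compounds plus 3 SD, cut at about 5.5% in these data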;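 note: 100% = response to 3 µM Δ7-dafachronic acid high control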
DAX1 inh-1: DAX1 (NR0B1) inhibition, primary screen | HEK293T StAR-luciferase reporter, SF-1/DAX-1 repression relief | inhibition, % at 6.8 µM | 1.1% of 370,000 active | AID 652010;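 active = inhibition above the mean over all tested compounds plus 3 SD, cut at about 3.6% in these data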;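 note: 0% = DAX-1 cells with DMSO and 100% = cells lacking DAX-1 with DMSO; higher inhibition means more luminescence from relief of DAX-1 repression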
DAX1 inh-2: inhibits human nuclear receptor DAX1; P51843; inhibition, % at 6.75 µM; 0.99% of 340,000 active; HEK293 Gal4-DAX1 luciferase reporter, luminescence;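 active = inhibition above the mean over all tested compounds plus 3 SD, cut at about 4.2% in these data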;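 note: 0% = DAX1-transfected cells with DMSO and 100% = empty-vector control cells with DMSO; inhibition shows as a rise in luminescence from relieved DAX1 repression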
Target sequence (P51843 207-470 limits assumed): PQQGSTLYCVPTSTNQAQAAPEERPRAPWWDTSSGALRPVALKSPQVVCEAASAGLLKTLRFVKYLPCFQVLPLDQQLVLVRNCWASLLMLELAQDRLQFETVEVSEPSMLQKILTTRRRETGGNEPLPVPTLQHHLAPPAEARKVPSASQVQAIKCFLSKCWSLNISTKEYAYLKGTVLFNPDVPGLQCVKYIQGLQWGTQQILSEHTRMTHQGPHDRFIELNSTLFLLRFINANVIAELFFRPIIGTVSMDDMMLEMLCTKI
* hit, by the source's call; . = not tested or not shown.

SMILES | AHR activator | hgDAF12 agonist | ssDAF12 agonist | hcDAF-12 act | DAX1 inh-1 | DAX1 inh-2
O=C(NCc1ccccn1)c1cc(-c2ccc(-c3ccccc3)cc2)nc2ccccc12 | 66.0* | 1.9 | -1.8 | 0.8 | -0.9 | -3.6
Cn1c(=NC(=O)CCl)sc2ccccc21 | -3.4 | -7.6 | -1.6 | -4.1 | -2.6 | -2.3
COc1ccc(/C=N/c2c(-c3ccc(OC)cc3)nc3n2CCS3)cc1 | -1.1 | -0.8 | -0.1 | -1.6 | 0.4 | -1.1
CCC(C)NS(=O)(=O)c1ccc(NC(=O)C2CCN(C(=O)c3ccco3)CC2)cc1 (configuration not stated) | -3.9 | 0.7 | -0.2 | -1.3 | 0.0 | 0.2
CC(Sc1nc2ccccc2s1)C(=O)N1CCOCC1 (configuration not stated) | 24.1 | 3.3 | 1.2* | 3.0 | 0.8 | 2.2
O=c1oc2ccccc2n1CSc1nc2ccccc2s1 | 61.3* | 10.6* | 0.1 | 3.5 | 3.2 | 1.5
CC(C(=O)NC1CCCc2ccccc21)N1CCN(Cc2ccc3c(c2)OCO3)CC1 (configuration not stated) | 1.1 | 0.4 | 1.0* | 2.1 | -0.1 | -0.5
O=c1[nH]c2ccc(NS(=O)(=O)c3ccc(Cl)cc3)cc2[nH]1 | 2.8 | 1.2 | -1.9 | 2.4 | -0.3 | 5.0*
Cc1cnc(-c2nc3ccccc3n2C(C(=O)NC(C)(C)C)c2ccncc2)cn1 (configuration not stated) | . | 11.0* | 0.1 | -1.1 | 1.3 | .
COc1ccccc1N1CCN(/N=C\c2ccccc2)CC1 | -3.7 | 5.0 | -1.0 | 2.8 | 0.8 | 5.1*
Fc1ccc(CSc2nc3ccccc3[nH]2)cc1 | -13.0 | 11.6* | -0.2 | 3.1 | 3.4 | 3.3
O=C(NC1CCCC1)C(c1ccc(F)cc1)N(C(=O)c1csnn1)C1CCCC1 (configuration not stated) | -1.9 | 1.3 | -1.2 | -1.7 | 0.1 | 5.9*
Cc1ccc(NC(=O)CCCCCNS(=O)(=O)c2ccc(C)cc2)cc1 | 2.9 | -1.0 | 1.1* | 1.6 | 0.7 | 0.9
Cc1cc(C)n2c(=O)[nH]nc2c1 | . | 0.8 | -0.8 | 0.5 | 0.0 | 0.2
O=C(CN1CCN(c2ccc(F)cc2)CC1)Nc1nccs1 | -0.1 | -1.4 | -0.9 | 3.3 | -0.2 | -0.6
Oc1ccccc1CNc1cnc2ccccc2c1 | 48.9* | 10.3 | 0.2 | 2.2 | 1.6 | 2.0
COc1ccccc1C(=O)Nc1nnc(-c2ccc3c(c2)CCCC3)o1 | 51.7* | 4.4 | 0.2 | -1.8 | -0.6 | -0.3
Fc1ccc(-c2nc3c4ccccc4ccn3c2Cc2cccc(F)c2)cc1 | . | 6.7 | 0.1 | 5.6* | -0.4 | .
O=C(NCCCN1CCOCC1)c1[nH]c(C(F)(F)F)nc1-c1ccccc1 | . | -2.1 | 0.1 | 1.3 | 1.0 | .
Cc1cccc(C(=O)NC2CCN(S(=O)(=O)c3ccccc3F)CC2)c1 | -0.2 | -2.1 | -1.6 | -3.2 | -0.4 | 4.3*
COc1ccc(OCc2cc(C(=O)N[C@H]3CCCCNC3=O)no2)c(Cl)c1 | 6.7 | 4.2 | -0.7 | 1.4 | 3.6* | 1.2
O=c1[nH]c(-c2ccccc2)cn1C1CCN(Cc2ccc(-c3nc4ccc(Br)cc4nc3-c3ccccc3)cc2)CC1 | . | -0.4 | -0.4 | -1.2 | -0.4 | .
CC(=O)c1ccc(CCCC(=O)O)cc1 | -3.6 | -1.7 | -1.3 | 1.7 | -0.5 | 4.9*
CCCc1c(-c2cccc(Br)c2)ncn1CCc1ccccc1OC | . | -1.1 | -1.7 | -3.2 | -1.1 | .
O=C(Cn1nnc2ccccc2c1=O)NCC1CCC(C(=O)O)CC1 (configuration not stated) | 0.8 | -1.4 | -1.7 | -1.5 | -0.6 | 3.5
COc1ccccc1NC(=O)COC(=O)c1cc2ccccc2cc1O | 5.6 | 1.1 | -0.8 | 0.3 | 0.8 | 0.3
O=C1CC(c2ccccc2)=Nc2ccccc2N1 | 75.0* | 1.8 | -1.2 | -0.5 | -0.2 | -1.1
O=C(COc1ccc(C2SCCS2)cc1)NNC(=O)C(Cl)Cl | 12.0 | 1.2 | 0.1 | 0.1 | 0.2 | 5.9*
CCOC(=O)NC(=O)c1cn(Nc2ncc(Cl)cc2C(F)(F)F)c(=O)[nH]c1=O | -0.6 | -0.8 | -1.8 | 0.2 | -0.3 | 6.2*
CCc1noc(C)c1C(=O)NNC(=O)c1nn(C)c(=O)c2ccccc12 | -0.6 | 1.7 | -1.2 | 0.4 | -0.8 | -0.3
